Columns and labels:
[1] = tested on: Botulinum neurotoxin type F light chain protease (Clostridium botulinum); experiment: Botulinum neurotoxin type F light chain protease inhibition, multiplex microsphere flow cytometry, validation set (AID 588459); settings: multiplex microsphere protease substrate cleavage assay, at 10 µM, active compounds read high
[2] = target: Botulinum neurotoxin type A (Clostridium botulinum) (UniProt P0DPI0); experiment: BoNT/A light chain protease inhibitors, biochemical, multiplex microsphere flow cytometry, validation set (AID 588460); settings: at 10 µM, active compounds read high
[3] = target: Lethal factor (Bacillus anthracis) (UniProt P15917); experiment: Lethal factor protease inhibitors, Bacillus anthracis, multiplex microsphere cleavage assay, validation set (AID 588461); settings: flow cytometry, at 10 µM, active compounds read high

Measured: inhibition

Sequence of Lethal factor (Bacillus anthracis) (P15917 whole entry, looked up): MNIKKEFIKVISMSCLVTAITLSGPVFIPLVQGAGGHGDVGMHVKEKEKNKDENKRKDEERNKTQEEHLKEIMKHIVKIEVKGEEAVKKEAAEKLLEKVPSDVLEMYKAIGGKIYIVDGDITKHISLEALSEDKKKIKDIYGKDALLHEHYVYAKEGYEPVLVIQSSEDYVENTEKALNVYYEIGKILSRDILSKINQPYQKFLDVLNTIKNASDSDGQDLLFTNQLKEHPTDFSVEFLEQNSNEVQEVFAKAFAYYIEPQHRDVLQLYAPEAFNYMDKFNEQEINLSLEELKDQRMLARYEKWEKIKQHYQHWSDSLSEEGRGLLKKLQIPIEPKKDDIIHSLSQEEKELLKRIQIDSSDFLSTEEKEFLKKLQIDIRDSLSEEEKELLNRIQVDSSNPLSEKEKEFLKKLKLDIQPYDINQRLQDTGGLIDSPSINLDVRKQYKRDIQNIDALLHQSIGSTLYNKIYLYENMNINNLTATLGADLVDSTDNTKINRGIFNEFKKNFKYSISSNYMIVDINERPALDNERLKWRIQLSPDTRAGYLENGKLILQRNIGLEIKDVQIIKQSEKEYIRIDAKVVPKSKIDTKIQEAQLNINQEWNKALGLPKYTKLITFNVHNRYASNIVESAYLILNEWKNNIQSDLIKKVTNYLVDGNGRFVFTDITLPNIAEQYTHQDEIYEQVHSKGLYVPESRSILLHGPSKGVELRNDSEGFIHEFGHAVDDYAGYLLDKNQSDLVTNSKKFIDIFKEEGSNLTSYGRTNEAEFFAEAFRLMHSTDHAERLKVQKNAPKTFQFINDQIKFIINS
Sequence of Botulinum neurotoxin type A (Clostridium botulinum) (P0DPI0 whole entry, looked up): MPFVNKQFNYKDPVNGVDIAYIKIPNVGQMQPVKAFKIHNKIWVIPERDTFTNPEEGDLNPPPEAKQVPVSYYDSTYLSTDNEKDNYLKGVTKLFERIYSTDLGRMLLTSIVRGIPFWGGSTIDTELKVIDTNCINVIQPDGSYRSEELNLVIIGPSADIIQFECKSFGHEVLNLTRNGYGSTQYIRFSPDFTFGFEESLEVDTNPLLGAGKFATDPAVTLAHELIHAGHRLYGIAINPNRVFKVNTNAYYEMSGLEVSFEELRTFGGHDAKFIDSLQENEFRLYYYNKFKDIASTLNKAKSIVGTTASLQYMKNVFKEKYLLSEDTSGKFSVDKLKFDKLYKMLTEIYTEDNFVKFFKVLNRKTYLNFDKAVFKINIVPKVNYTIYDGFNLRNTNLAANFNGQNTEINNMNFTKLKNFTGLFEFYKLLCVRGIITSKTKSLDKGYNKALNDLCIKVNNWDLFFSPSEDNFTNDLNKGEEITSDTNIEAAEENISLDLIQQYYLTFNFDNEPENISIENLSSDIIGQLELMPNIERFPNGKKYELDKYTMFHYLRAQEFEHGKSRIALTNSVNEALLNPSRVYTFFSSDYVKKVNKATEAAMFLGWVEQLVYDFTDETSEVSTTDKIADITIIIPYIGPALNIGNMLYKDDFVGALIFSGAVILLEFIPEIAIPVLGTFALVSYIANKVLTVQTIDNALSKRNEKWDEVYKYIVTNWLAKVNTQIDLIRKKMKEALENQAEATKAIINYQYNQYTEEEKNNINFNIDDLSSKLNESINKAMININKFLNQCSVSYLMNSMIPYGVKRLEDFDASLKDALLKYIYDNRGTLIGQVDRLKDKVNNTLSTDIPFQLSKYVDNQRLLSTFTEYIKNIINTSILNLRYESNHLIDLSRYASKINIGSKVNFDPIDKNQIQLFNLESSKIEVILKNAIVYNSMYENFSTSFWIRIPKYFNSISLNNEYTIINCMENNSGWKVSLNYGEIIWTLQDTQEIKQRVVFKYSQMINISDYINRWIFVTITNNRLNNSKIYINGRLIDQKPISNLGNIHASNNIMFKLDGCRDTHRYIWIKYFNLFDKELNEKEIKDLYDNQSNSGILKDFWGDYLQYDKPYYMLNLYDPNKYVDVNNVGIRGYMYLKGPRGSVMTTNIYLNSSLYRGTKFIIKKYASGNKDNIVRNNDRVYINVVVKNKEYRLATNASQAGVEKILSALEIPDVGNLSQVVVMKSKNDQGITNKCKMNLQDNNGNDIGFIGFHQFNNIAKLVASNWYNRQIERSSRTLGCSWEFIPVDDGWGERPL

C=C1C2(C(=O)Nc3ccc(SC(F)F)cc3)CCC(C2)C1(C)C (stereo unspecified)
inactive: [1] -1.3% | [2] -0.9% | [3] 1.3%

NC(N)=N/N=C/c1cccc(Cl)c1Cl
inactive: [1] 0.9% | [2] 1.3% | [3] -3.3%

COc1cc(NC(=S)NN2CCN(C)CC2)cc(OC)c1OC
inactive: [1] 5.5% | [2] -0.6% | [3] -5.6%

N#C/C(=C/c1ccccc1)C(=O)NCc1ccccc1
inactive: [1] 5.2% | [2] 0.1% | [3] -7.6%

CCCNCC(O)COc1ccccc1C(=O)CCc1ccccc1 (stereo unspecified)
inactive: [1] 1.5% | [2] 0% | [3] -1.2%

COc1cc(C2NCCc3c2[nH]c2ccccc32)ccc1OC(C)C (stereo unspecified)
inactive: [1] 1.4% | [2] -0.5% | [3] 4.3%

CCNC(=S)Nc1ccc(OC(F)(F)F)cc1
inactive: [1] 2.2% | [2] 2.8% | [3] 3%

Cc1cccc(-c2ncc(CN3CCN(CC(C)C)C(CCO)C3)cn2)c1 (stereo unspecified)
inactive: [1] 2.6% | [2] 0.9% | [3] 0.4%

CN1CCN(CC/C=C2/c3ccccc3Sc3ccc(S(=O)(=O)N(C)C)cc32)CC1
inactive: [1] 3.2% | [2] 0.9% | [3] 0%

CCNC1=C(Cl)C(=O)c2ccccc2C1=O
inactive: [1] 1.2% | [2] -0.3% | [3] -6%

Nc1cc(-c2ccncc2)c[nH]c1=O
inactive: [1] -3.2% | [2] -2% | [3] -5.1%

O=C(O)C[C@@H](O)C(=O)O
inactive: [1] 0.4% | [2] -0.4% | [3] -1.2%

Reference: PubChem BioAssay
